{
  "source": "PubChem BioAssay AID624331",
  "about": "(National Center for Advancing Translational Sciences (NCATS), 2012)",
  "note": "Results filed as inconclusive are left out. Entries that show only a call come without a potency. The source made the active and inactive calls. The call rests on the fitted dose curve; in most records, active means well fitted activation curve with a large enough effect; inconclusive means small, poorly fitted or top-dose-only effect; inactive means no such curve, though single readings can be large or run the other way. Potency means the concentration at half of the fitted maximal effect.",
  "data": [
    {"assay": "qHTS assay for re-activators of p53 using a Luc reporter: Hit Validation with no p53 Expressed", "details": "p53-null cells, luciferase reporter counter-screen; series mostly up to 46.1 µM", "description": "The p53 tumor suppressor plays a key role in suppression of tumorigenesis and in human carcinogenesis. It is frequently found inactivated in human cancers, mainly by point mutation. These point mutations are found in a wide variety of human cancers and a majority of them affect the DNA binding domain of the protein. The point mutations either alter native p53 conformation or abolish DNA contact. Additionally, cancer cells with p53 mutations are more resistant to chemo-radiation therapies.\nThis counter screen was run against the hits identified from the primary screen. It uses a cell line that was not transfected with p53. Compounds that show activity in this counter screen show unspecific activation of the assay system and are excluded from further consideration.\nNIH Chemical Genomics Center [NCGC]\nNIH Molecular Libraries Probe Production Centers Network [MLPCN]\nAssay Provider (PI): Yi Sung, University of Michigan at Ann Arbor\n5ul of 1000 cells per well are dispensed in all wells except column 4, into white solid-bottom TC-treated Kalypsys plates. The cells are kept in Opti-MEM and supplemented with 10% FBS and dispensed using a Multidrop (Thermo). Then using the Kalypsys pin-tool, 23nl of compounds are pinned. The compounds are starting concentration at 10mM, with 1:5 dilution, 4 points, and the control compound nocodazole is pinned in column 1 at 25mM, 1:3 dilution, in duplicate, 25mM nocodazole is pinned in column 2. Please note, all concentrations are working concentrations. 5ul of 1pM purified luciferase enzyme is dispensed using the Kalypsys dispenser in column 4. Plates are incubated for 24 hrs at 37 deg C, 5% CO2, and 95% humidity. Then 4ul of the detection reagent Amplite (ABD Bioquest) is added using the Kalypsys dispenser. Plates are incubated for 10 min at ambient room temperature and are then read on the ViewLux (Perkin Elmer) using a clear filter for a luminescent read-out.", "values": [
      {"compound": "Cc1ccc(C(=O)Nc2cnc3sc(C)nn3c2=O)cc1", "Potency": "inactive"},
      {"compound": "NC(=O)c1ccc(-n2c(CCC(=O)O)ccc2-c2cccs2)cc1", "Potency": "inactive"},
      {"compound": "C/C(=N\\N=c1/scc(C)n1Cc1ccco1)c1cccc([N+](=O)[O-])c1", "Potency": "inactive"},
      {"compound": "Cc1cc(Oc2ccccc2)nc(-c2ccccc2O)n1", "Potency": "inactive"},
      {"compound": "C=CCn1c(C)cc(C(=O)CSc2nc3ccccc3o2)c1C", "Potency": "inactive"},
      {"compound": "C/C(=N\\NC(=O)c1cc(C)nc2ccccc12)c1ccccn1", "Potency": "inactive"},
      {"compound": "CSC1=NCCN1C(=O)c1ccc(Br)o1", "Potency": "inactive"},
      {"compound": "Cc1cc(C(=O)Nc2ccc(Br)cn2)sc1C", "Potency": "inactive"},
      {"compound": "CC1CCN(C(=O)c2cc(-c3ccccc3O)on2)CC1", "Potency": "inactive"},
      {"compound": "CCCCC(=O)Nc1cccc(NC(=S)NC(=O)Cc2ccccc2)c1", "Potency": "inactive"},
      {"compound": "CCOc1ccc(N/C=C/C(=O)c2ccccc2)c([N+](=O)[O-])c1", "Potency": "inactive"},
      {"compound": "CCC(=O)Nc1ccc2oc(-c3cccc(C)c3)nc2c1", "Potency": "inactive"},
      {"compound": "CCOC(=O)c1sc(NC(=S)NC(=O)c2ccco2)nc1C", "Potency": "inactive"},
      {"compound": "Cc1ccc2c(c1)C(N1CCCC1=O)CC(c1ccco1)N2", "note": "(stereo not given)", "Potency": "inactive"},
      {"compound": "Cc1ccc2nc(N3C(=O)C(O)=C(C(=O)c4ccc(C)o4)C3c3ccco3)sc2c1", "note": "(stereo not given)", "Potency": "inactive"},
      {"compound": "O=C1CCCC(O)=C1N=Nc1ccc2c(c1)OCO2", "Potency": "inactive"},
      {"compound": "COc1ccc2cc3c(N)nn(C(=O)c4ccc(Cl)c([N+](=O)[O-])c4)c3nc2c1", "Potency": "inactive"},
      {"compound": "CCN(CC)c1ccc2cc(-c3nc4ccccc4n3C)c(=O)oc2c1", "Potency": "inactive"},
      {"compound": "Cc1ncsc1C(=O)Nc1nc2c(s1)CCCC2", "Potency": "inactive"},
      {"compound": "O=C1/C(=C/c2ccco2)SC(=S)N1CCC(=O)N1CCCCC1CCO", "note": "(stereo not given)", "Potency": "inactive"},
      {"compound": "CC(=O)c1c(C)[nH]c(C(=O)OCC(=O)c2ccc(C)s2)c1C", "Potency": "inactive"},
      {"compound": "Cn1c(C(=O)Nc2ccc3c(c2)OCCO3)cc2sccc21", "Potency": "1.16 µM (active)"},
      {"compound": "O=C(CCC1CCCC1)Nc1ccc(Br)cn1", "Potency": "inactive"},
      {"compound": "CC1(C)Oc2ccc(NC(=O)C3COc4ccccc4O3)cc2O1", "note": "(stereo not given)", "Potency": "inactive"},
      {"compound": "NC(=O)c1cc(Cl)ccc1OCC(=O)Nc1ccc2c(c1)OCO2", "Potency": "inactive"},
      {"compound": "NNC(=O)c1cccc(O)c1", "Potency": "inactive"},
      {"compound": "Cn1ncc([N+](=O)[O-])c1C(=O)Nc1ccc(C2CCCCC2)cc1", "Potency": "inactive"},
      {"compound": "Cc1cccc(C)c1Nc1c(-c2ccccn2)nc2ccccn12", "Potency": "inactive"},
      {"compound": "COc1cc(C(=O)N/N=C(\\c2ccccc2)c2ccccn2)cc(OC)c1OC", "Potency": "inactive"},
      {"compound": "COc1cccc(C2(c3cccc(OC)c3)CC2C(=O)Nc2cccc3ccccc23)c1", "note": "(stereo not given)", "Potency": "inactive"},
      {"compound": "Cc1nc(NCCc2ccccc2)c2nnn(Cc3ccccc3Cl)c2n1", "Potency": "inactive"},
      {"compound": "CCOC(=O)N1CCN(S(=O)(=O)c2ccc(C(=O)NNc3nc4cc(C)cc(C)c4s3)cc2)CC1", "Potency": "inactive"},
      {"compound": "Cn1cc(Cl)c(C(=O)Nc2nc3ccccc3s2)n1", "Potency": "inactive"},
      {"compound": "CC1CCCC(C)N1C(=O)CSc1nnc(-c2cccs2)o1", "note": "(stereo not given)", "Potency": "inactive"},
      {"compound": "CC(C)NC(=S)N1CCN(S(C)(=O)=O)CC1", "Potency": "inactive"},
      {"compound": "O=C(N/N=C(\\c1ccccc1)c1ccccn1)c1ccccc1Cl", "Potency": "inactive"},
      {"compound": "N/C(=N\\c1nc2ccccc2o1)NC(=O)c1ccc(F)cc1", "Potency": "inactive"},
      {"compound": "Cc1sc2nc(CSC(C)C(=O)Nc3ccccn3)[nH]c(=O)c2c1C", "note": "(stereo not given)", "Potency": "inactive"},
      {"compound": "O=C(NN=C1CCCCCC1)c1cccs1", "Potency": "inactive"},
      {"compound": "Cn1c(=NC(=O)c2ccco2)sc2cccc(F)c21", "Potency": "inactive"}
    ]}
  ]
}
